# Experimental data published in publication PMC4336329 (PLoS ONE, 2015).
# Hit rate of the full screen: of about 310,000 compounds, about 14,000 (4.5%) showed an effect of 50% or more. Effects have a minus sign here. The list comes from a sample in which strong results are over-represented; it also holds similar structures and randomly drawn compounds.
# Molecular target: human ether-à-go-go-related gene (hERG) potassium channel (human, UniProt Q12809)
# Assay: primary screen, population patch clamp on CHO cells stably expressing hERG; higher = less effect of the substance
# 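Note: peak tail current of the secondary pulse compared with the same well before compound.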
# Sequence of human ether-à-go-go-related gene (hERG) potassium channel (Q12809 whole entry, looked up): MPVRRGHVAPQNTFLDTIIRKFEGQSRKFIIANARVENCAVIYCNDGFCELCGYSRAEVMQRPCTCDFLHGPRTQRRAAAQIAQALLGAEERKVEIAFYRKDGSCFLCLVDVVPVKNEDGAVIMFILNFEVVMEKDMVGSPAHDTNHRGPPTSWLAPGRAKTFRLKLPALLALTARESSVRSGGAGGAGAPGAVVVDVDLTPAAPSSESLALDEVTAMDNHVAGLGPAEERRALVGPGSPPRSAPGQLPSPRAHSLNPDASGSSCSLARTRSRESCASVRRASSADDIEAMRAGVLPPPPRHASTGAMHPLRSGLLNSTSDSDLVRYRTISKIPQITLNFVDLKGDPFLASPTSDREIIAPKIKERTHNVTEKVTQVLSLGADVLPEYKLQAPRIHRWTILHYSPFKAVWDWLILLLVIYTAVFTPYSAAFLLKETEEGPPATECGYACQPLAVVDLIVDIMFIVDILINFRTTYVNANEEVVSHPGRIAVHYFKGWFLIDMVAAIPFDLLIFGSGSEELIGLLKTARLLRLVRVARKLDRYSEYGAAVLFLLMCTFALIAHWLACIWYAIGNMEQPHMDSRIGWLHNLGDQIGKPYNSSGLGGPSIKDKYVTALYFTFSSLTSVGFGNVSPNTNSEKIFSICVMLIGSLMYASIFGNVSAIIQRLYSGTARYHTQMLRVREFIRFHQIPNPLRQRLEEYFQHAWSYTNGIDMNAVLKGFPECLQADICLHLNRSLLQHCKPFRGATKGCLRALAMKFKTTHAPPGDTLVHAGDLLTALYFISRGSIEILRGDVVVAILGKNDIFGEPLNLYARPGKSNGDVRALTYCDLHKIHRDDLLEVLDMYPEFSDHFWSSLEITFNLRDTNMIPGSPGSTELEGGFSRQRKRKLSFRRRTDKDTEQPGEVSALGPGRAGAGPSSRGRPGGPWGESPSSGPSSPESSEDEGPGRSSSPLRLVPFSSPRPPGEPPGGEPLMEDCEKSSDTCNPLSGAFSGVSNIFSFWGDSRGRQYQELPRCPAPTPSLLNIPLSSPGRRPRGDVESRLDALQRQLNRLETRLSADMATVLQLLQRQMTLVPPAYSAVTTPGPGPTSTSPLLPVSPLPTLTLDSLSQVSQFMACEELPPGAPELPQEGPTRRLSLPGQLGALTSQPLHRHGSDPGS
row,SMILES,"hERG current change (%, negative = inhibition) at 10uM"
1,COc1ccccc1CNc1ncccn1.O=C(O)C(=O)O,23.6%
2,Cc1ccc(C(=O)ON=C2CCN(c3ccc([N+](=O)[O-])cc3)CC2)cc1,-60.9%
3,CC1CN(CCOCCSc2ccccc2)CC(C)O1.Cl (stereo not drawn),-14.9%
4,Cc1ccccc1NCN1C(=O)C2CCC(C)(C1=O)C2(C)C (stereo not drawn),-0.978%
5,CN(Cc1nccn1C)C(=O)C1CCC(=O)N(Cc2cccc(C(F)(F)F)c2)C1 (stereo not drawn),-9.93%
6,Cc1ccccc1OCC(=O)N1CCC2(CC1)CC(=O)c1ccccc1O2,-57.5%
7,CCn1c(SCC(=O)Nc2ccc(NC(C)=O)cc2)nc2c1c(=O)n(C)c(=O)n2C,24.7%
8,COc1ccc(-c2ccc(CNCCCN3CCOCC3)o2)cc1Cl.Cl,6.83%
9,Cc1ccc(Sc2cc(C(=O)NCCN(C)C)c3ccccc3n2)cc1,-93.9%
10,CCN(CC)CCn1c(=S)[nH]c2ccccc2c1=O,-25.6%
11,COc1ccc(-c2[nH]ncc2CN2CCN(c3ccc(F)cc3)CC2)cc1,-45.7%
12,Cc1ccc(-c2cnc(SCC(=O)N3CCCc4ccccc43)n2C)cc1,-50.8%
13,Cc1nc2cc(NC(=O)CS(=O)(=O)c3ccc(F)cc3)ccc2s1,-55.8%
14,Cc1cc(C)n(CC(=O)N2CCCC(N3CCN(Cc4ccc5c(c4)OCO5)CC3)C2)n1 (stereo not drawn),-14.2%
15,CCCCc1cc(=O)oc2c(C)c(OCC(=O)N3CCC(C(N)=O)CC3)ccc12,-16.7%
16,COc1ccccc1N1CCN(C(=O)CN2C(=O)c3ccccc3C2=O)CC1,11.9%
17,CC1(C)CC2CC(C)(CN2C(=O)c2ccc([N+](=O)[O-])cc2)C1 (stereo not drawn),-62.4%
18,Cc1ccc(N(CC(=O)N2CCN(c3ccc(F)cc3)CC2)S(=O)(=O)c2c(C)nn(C)c2C)cc1,-65.8%
19,Cc1ccc(CNC(=O)CCC2CCCN(Cc3ccc4cccc(F)c4n3)C2)o1 (stereo not drawn),-52.1%
20,CCOC(=O)c1c(C)n(-c2ccc(C)cc2)c2ccc(O)c(CN(C)C)c12.Cl,-74.2%
21,CCOc1ccccc1N1CCN(Cc2ccco2)CC1,-14.9%
22,CC(=O)NCCC(=O)N(C)CC1CCN(CCc2cccc(C(F)(F)F)c2)CC1,2.52%
23,C=CCn1c(SCC(=O)Nc2nccs2)nnc1-c1cc2cccc(OC)c2o1,-4.98%
24,Cc1c2cnn(CC(=O)NCCCN3CC(C)CC(C)C3)c(=O)c2c(C)n1Cc1ccccc1Cl (stereo not drawn),-36.7%
25,CC(C)(C)NC(=O)c1ccc(NC(=O)c2ccccc2-c2ccccc2C(=O)O)cc1,25.2%
26,CC(=O)N1CCN(c2ccc(NC(=O)c3cccc(OCc4ccccc4)c3)cc2)CC1,7.06%

row,SMILES,"hERG current change (%, negative = inhibition) at 10uM"
1,COc1cccc(OCc2cc(C(=O)N(Cc3nccn3C)C(C)C)no2)c1,8.5%
2,CSc1nc(C)c(Oc2ccccc2)c(=O)n1C,5.82%
3,CC(=O)CCC(=O)N1CCCC(N2CCN(c3cccc(Cl)c3)CC2)C1 (stereo not drawn),-2.63%
4,CN(CC(=O)Nc1ccc(Cl)cc1)C1CCCCC1,-10%
5,CCOC(=O)C1CCCN(C(=O)c2cc(CN3C(=O)c4ccccc4C3=O)ccc2OC)C1 (stereo not drawn),-9.55%
6,Cc1cc(Cl)ccc1OCC(=O)Nn1c(C)ccc1C,3.73%
7,CCOc1ccc(-c2nnn(CC(=O)c3ccc4c(c3)OCCO4)n2)cc1OCC,-1.86%
8,CCn1c(=O)c2c(nc3n2CC(C)CN3CCc2ccccc2)n(C)c1=O (stereo not drawn),-72.6%
9,CN(c1ccc(OCC(=O)N2CCOCC2)cc1)S(=O)(=O)c1ccc(F)cc1,-9.15%
10,[Br-].c1ccc(-c2cn(-c3ccccc3)c3[n+]2CCS3)cc1,-5.74%
11,CCOc1cccc(CN2CCN(Cc3ccc(C)o3)C(CCO)C2)c1O (stereo not drawn),-13.1%
12,Cc1cc(N2CCCc3ccccc32)n2ncnc2n1,6.99%
13,COc1cc(Cn2c(=O)c3c(OC)c(C)cnc3n(C)c2=O)cc(OC)c1,14.1%
14,CS(=O)(=O)Nc1nc2n(n1)C(c1ccc(F)cc1)CC(c1ccccc1)N2 (stereo not drawn),-4.13%
15,COc1cc2c(cc1OC)-c1nnc(-c3ccco3)n1C1(CCCC1)C2,-8.01%
16,CC(C)(C)OC(=O)COc1cc(OCC(=O)OC(C)(C)C)c2c(=O)cc(-c3ccccc3)oc2c1,-15%
17,CCCc1cc(=O)n2[nH]c(-c3ccc(C)cc3)cc2n1,-0.208%
18,CN1CCN(CC(O)COCCOc2ccc(Br)cc2)CC1.Cl (stereo not drawn),10.4%
19,O=S(=O)(c1cccs1)N1CCN(Cc2nc3ccccc3s2)CC1,-27.8%
20,Cc1ccccc1S(=O)(=O)Cc1ccc(C(=O)N2CCN(c3ccccc3F)CC2)o1,-40.7%
21,CC1CCN(c2ccc(/C=N\Nc3nncn3N)cc2[N+](=O)[O-])CC1,-5.89%
22,CN(C)S(=O)(=O)N1CCC(CO)(Cc2cccc(C(F)(F)F)c2)CC1,-4.25%
23,COc1ccc(C(=O)NCCc2nnc3ccc(SCC(=O)NCCc4ccc(OC)c(OC)c4)nn23)cc1,0.371%
24,COc1ccccc1N1CCN(C(=O)CCCn2c(=O)[nH]c3ccsc3c2=O)CC1,4.33%
25,Cc1ccc(OCCCN2CCOCC2)cc1,13.3%
